# Counter-ions that a name gives are not always drawn. ± gives the standard deviation.
# System: Jurkat
# Assay: cell count relative to DMSO control (fraction of control); higher = more cells (less growth inhibition)
# Details: 48 h
row,Structure (SMILES),cell count
1,CC(C)[C@H](N)C(=O)OCC(CO)OCn1cnc2c(=O)[nH]c(N)nc21 (stereo partly drawn) [Valganciclovir·HCl] (concentration: 25 µM),0.892 ± 0.099
2,CCCCNc1cc(C(=O)O)cc(S(N)(=O)=O)c1Oc1ccccc1 [Bumetanide] (concentration: 25 µM),0.863 ± 0.022
3,O=C1CC2(CCCC2)CC(=O)N1CCCCN1CCN(c2ncccn2)CC1 [Buspirone·HCl] (concentration: 25 µM),0.96 ± 0.097
4,CC(C[N+](C)(C)C)OC(N)=O (stereo not drawn) [Bethanechol Chloride] (concentration: 25 µM),0.393 ± 0.12
5,Cc1ccc(C(=O)c2ccc(CC(=O)O)n2C)cc1 [Tolmetin·Na] (concentration: 25 µM),0.912 ± 0.11
6,CCC(=O)NCC[C@@H]1CCc2ccc3c(c21)CCO3 [Ramelteon] (concentration: 25 µM),0.926 ± 0.11
7,CC[C@H]1OC(=O)[C@H](C)[C@@H](O[C@H]2C[C@@](C)(OC)[C@@H](O)[C@H](C)O2)[C@H](C)[C@@H](O[C@@H]2O[C@H](C)C[C@H](N(C)C)[C@H]2O)[C@](C)(O)C[C@@H](C)C(=O)[C@H](C)[C@@H](O)[C@]1(C)O [Erythromycin] (concentration: 25 µM),0.871 ± 0.061
8,O=C(O)CCCCCCCC(=O)O [Azelaic Acid] (concentration: 25 µM),0.477 ± 0.081
9,CC(C(=O)O)c1cccc(C(=O)c2ccccc2)c1 (stereo not drawn) [Ketoprofen] (concentration: 25 µM),0.722 ± 0.029
10,CC[C@@H]([C@H](C)O)n1ncn(-c2ccc(N3CCN(c4ccc(OC[C@@H]5CO[C@@](Cn6cncn6)(c6ccc(F)cc6F)C5)cc4)CC3)cc2)c1=O [Posaconazole] (concentration: 25 µM),1.016 ± 0.0028
11,CO/N=C1\CN(c2nc3c(cc2F)c(=O)c(C(=O)O)cn3C2CC2)CC1CN (stereo not drawn) [Gemifloxacin] (concentration: 25 µM),0.591 ± 0.16
12,CO[C@H]1/C=C/O[C@@]2(C)Oc3c(C)c(O)c4c(O)c(c5c(nc6cc(C)ccn65)c4c3C2=O)NC(=O)/C(C)=C\C=C\[C@H](C)[C@H](O)[C@@H](C)[C@@H](O)[C@@H](C)[C@H](OC(C)=O)[C@@H]1C [Rifaximin] (concentration: 25 µM),0.4 ± 0.12
13,NCCc1ccc(O)c(O)c1 [Dopamine·HCl] (concentration: 25 µM),0.909 ± 0.097
14,O=C(O)c1cc(/N=N/c2ccc(S(=O)(=O)Nc3ccccn3)cc2)ccc1O [Sulfasalazine] (concentration: 25 µM),0.914 ± 0.11
15,Cc1cnc(NC(=O)C2=C(O)c3ccccc3S(=O)(=O)N2C)s1 [Meloxicam] (concentration: 25 µM),0.808 ± 0.066
16,CC(C)(C)NC(=O)[C@H]1CC[C@H]2[C@@H]3CC[C@H]4NC(=O)C=C[C@]4(C)[C@H]3CC[C@]12C [Finasteride] (concentration: 25 µM),0.684 ± 0.12
17,Cc1nc2n(c(=O)c1CCN1CCC(c3noc4cc(F)ccc34)CC1)CCCC2 [Risperidone] (concentration: 25 µM),0.809 ± 0.13
18,Clc1ccc(C(c2ccccc2Cl)C(Cl)Cl)cc1 (stereo not drawn) [Mitotane] (concentration: 25 µM),0.866 ± 0.14
19,CNC[C@H](O)c1ccc(O)c(O)c1 [Epinephrine (L-(-)-Epinephrine-(+)-Bitartrate)] (concentration: 25 µM),0.855 ± 0.14
20,COC(=O)N[C@H](C(=O)N[C@@H](Cc1ccccc1)[C@@H](O)CN(Cc1ccc(-c2ccccn2)cc1)NC(=O)[C@@H](NC(=O)OC)C(C)(C)C)C(C)(C)C [Atazanavir] (concentration: 25 µM),0.658 ± 0.054
21,CC(=O)NC[C@H]1CN(c2ccc(N3CCOCC3)c(F)c2)C(=O)O1 [Linezolid] (concentration: 25 µM),0.718 ± 0.084
22,CC1=C(CC(=O)O)c2cc(F)ccc2/C1=C\c1ccc([S+](C)[O-])cc1 (stereo not drawn) [Sulindac] (concentration: 25 µM),0.782 ± 0.083
23,Cc1ccc(C(=O)c2cc(O)c(O)c([N+](=O)[O-])c2)cc1 [Tolcapone] (concentration: 25 µM),0.864 ± 0.15
24,NC(=O)OCC(COC(N)=O)c1ccccc1 [Felbamate] (concentration: 25 µM),0.755 ± 0.16
25,Cn1c(=O)c2[nH]cnc2n(C)c1=O [Aminophylline] (concentration: 25 µM),0.984 ± 0.066
26,CCOC(=O)[C@H](CCc1ccccc1)N[C@@H](C)C(=O)N1CCC[C@H]1C(=O)O [Enalapril] (concentration: 25 µM),0.733 ± 0.042
27,CC(=O)[C@]1(O)Cc2c(O)c3c(c(O)c2[C@@H](O[C@H]2C[C@H](N)[C@H](O)[C@H](C)O2)C1)C(=O)c1ccccc1C3=O [Idarubicin·HCl] (concentration: 25 nM),0.622 ± 0.11
28,Cc1ccc(Cl)c(Nc2ccccc2C(=O)O)c1Cl [Meclofenamate·Na] (concentration: 25 µM),0.293 ± 0.032
